Screening results from PubChem.
The sample as a whole holds a higher share of hits than the screen did.
S1P2 blocker – blocks the human S1P2 receptor | O95136 | cell-based S1P2 antagonist assay, inhibition at 5 uM | inhibition, % at 5 µM | 0.21% of 97,000 active | AID 736; in the data active = inhibition above about 45%;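 also: CRE beta-lactamase reporter cells expressing human S1P2 stimulated with S1P; 0% = agonist at EC80 alone and 100% = agonist plus reference antagonist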
PostGolgi yeast – growth inhibition of a yeast mutant, post-Golgi transport screen | post-Golgi transport phenotypic cell assay | inhibition, % at 10 µM | 0.9% of 98,000 active;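 also: yeast cells grown in 1536-well plates; yeast grown about 18 h at 30C before absorbance read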
GALR2 ag – GALR2 (human) receptor agonism; O43603; GALR2-expressing cells, agonist activation read-out; activation, % (concentration not given with the values); 0.48% of 140,000 active; in the data active = activation above about 5%, passing the limit was not always enough;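 also: 0% = vehicle buffer wells and 100% = reference agonist at full effect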
Target sequence (O43603 whole entry, looked up): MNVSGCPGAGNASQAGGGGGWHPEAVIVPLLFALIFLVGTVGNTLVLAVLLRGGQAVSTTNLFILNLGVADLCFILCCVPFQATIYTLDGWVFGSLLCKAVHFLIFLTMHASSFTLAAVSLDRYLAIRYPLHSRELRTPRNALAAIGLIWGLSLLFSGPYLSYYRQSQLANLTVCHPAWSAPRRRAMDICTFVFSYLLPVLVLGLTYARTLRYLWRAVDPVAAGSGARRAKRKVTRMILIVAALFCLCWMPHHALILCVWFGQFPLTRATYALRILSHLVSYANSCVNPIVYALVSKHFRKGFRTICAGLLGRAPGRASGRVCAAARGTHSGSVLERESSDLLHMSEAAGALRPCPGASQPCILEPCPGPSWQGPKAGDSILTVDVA
S1P2 ag – agonists of human S1P2 receptor; AID 729; 0.46% of 97,000 active; S1P2-expressing cell line, agonist reporter read-out; activation, % at 4.5 µM; in the data active = activation above about 16%;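 also: 0% = vehicle low control and 100% = maximal reference agonist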
PostGolgi ctrl – growth of the yeast control strain, post-Golgi counter-screen. efflux-deficient yeast background strain, growth absorbance A615, 16 h. inhibition, % at 10 µM. 5% of 98,000 active. AID 738
GALR2 antag – blocks the human galanin receptor 2 | AID 828 | O43603 | 0.39% of 140,000 active | inhibition, % at 4 µM | GALR2-expressing cells, antagonist mode; in the data active = inhibition above about 27%;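 also: cells stimulated with galanin 1-16 at roughly its EC80; 0% = agonist challenge control and 100% = basal control without agonist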
Starred values were filed as active, the others as inactive; . = no result shown. Rule as the data show it, unless noted: active = inhibition above about 30%; inactive = the rest.

SMILES | S1P2 blocker | PostGolgi yeast | GALR2 ag | S1P2 ag | PostGolgi ctrl | GALR2 antag
CCCc1cc(N2CCCC2)n2nc(C)c(-c3ccccc3)c2n1 | -37 | 1 | 1 | -7 | -1 | -2
Cc1nn(-c2ccccc2)c(C)c1/C=N/NC(=O)c1cc(C2CC2)[nH]n1 | -8 | -3 | -3 | -5 | 2 | 8
O=C(Nc1ccccc1)OC1CCC2CC1CCC2OC(=O)Nc1ccccc1 (configuration not stated) | . | . | 0 | . | . | 11
Oc1ccccc1/C=N/Nc1ncc(Br)cn1 | . | . | -1 | . | . | 8
Cc1nc(N2CCN(S(=O)(=O)c3ccccc3)CC2)c2c3c(sc2n1)CC(C)CC3 (configuration not stated) | 20 | -3 | 0 | -5 | 30 | 9
CC(=O)N1N=C(c2cccc([N+](=O)[O-])c2)OC1c1ccc(Cl)cc1Cl (configuration not stated) | 7 | 10 | -1 | -2 | 34* | -9
Cc1sc2nc(SCC(=O)N(CCO)CCO)n(C3CCCCC3)c(=O)c2c1C | -14 | 2 | 0 | -2 | 13 | 1
C(=N\N1CCN(C2c3ccccc3-c3ccccc32)CC1)/c1ccccn1 | -14 | -9 | -2 | -4 | 31* | 6
Cc1nn(-c2nc3ccccc3s2)c(N)c1-c1ccccc1 | 3 | -2 | -3 | 22* | 3 | 11
C=CS(=O)(=O)c1ccc(Oc2ccc(S(=O)(=O)C=C)cc2)cc1 | . | . | -3 | . | . | 91*
COc1cc(/C=N\Nc2nc3ccccc3[nH]2)cc(OC)c1OC | -6 | 8 | -2 | 4 | -1 | 12
CS(=O)(=O)N1CCN(C(=O)c2ccncc2)CC1 | 1 | -7 | -1 | -2 | 5 | 5
Cc1cc(NC(=O)Cn2cc(C(F)(F)F)cc(Cl)c2=O)no1 | 19 | 4 | -1 | -7 | 13 | 1
CNc1nnc(-c2ccc(N(C)C)cc2)s1 | 1 | . | 0 | -4 | . | -5
CCOc1ccc(NC(=O)CSc2nc(-c3cccs3)cc(C(F)(F)F)n2)c([N+](=O)[O-])c1 | . | . | -1 | . | . | -5
CCOC(=O)CC(=O)CSc1nc2c(c(C)c1C#N)CCC2 | 23 | -1 | -1 | -6 | -5 | 12
CCC(=O)c1ccc(O)c(CC=C(C)C)c1 | -3 | 7 | -1 | -9 | 31* | -4
CCn1c2ccccc2c2nnc(SCc3ccccc3)nc21 | . | 6 | 0 | . | 61* | -6
Cc1sc2ncnc(NCCN3CCOCC3)c2c1C | 3 | 8 | -1 | -7 | 8 | 1
O=C(Nc1nccs1)c1ccc(-c2ccc(Cl)cc2Cl)o1 | . | . | 0 | . | . | -4
CCOC(=O)c1cccc(Nc2nc(-c3cccnc3)nc3ccccc23)c1 | 10 | 4 | -1 | 1 | 68* | 1
Cc1nc2sc(C(c3cccs3)N3CCN(C(=O)c4ccco4)CC3)c(O)n2n1 (configuration not stated) | . | 2 | -2 | . | 0 | 13
Cc1cc(/C=C2\SC(=S)NC2=O)c(C)n1C | 8 | 4 | -3 | -3 | 52* | -3
CC(OC(=O)c1nsc(Cl)c1Cl)C(=O)NC(C)(C)C (configuration not stated) | -19 | . | -1 | -2 | . | 3
CCCS(=O)(=O)N1CCCC(C(=O)NCCCN(CC)c2cccc(C)c2)C1 (configuration not stated) | -12 | 13 | 1 | -2 | 31* | -20
SMILES | S1P2 blocker | PostGolgi yeast | GALR2 ag | S1P2 ag | PostGolgi ctrl | GALR2 antag
COC(=O)c1ccc(NC(=O)Nc2ccc(F)c(Cl)c2)cc1 | -20 | 3 | -1 | -5 | 35* | 0
COc1ccc([N+](=O)[O-])cc1NC(=O)C(C)Sc1nc(C)c(C)c(C)n1 (configuration not stated) | . | . | 0 | . | . | 0
O=C1N/C(=C\c2ccc(N3CCOCC3)c(F)c2)C(=O)N1Cc1ccccc1 | -7 | -11 | -1 | -4 | 6 | -4
COc1cc2c(cc1OC)C(=O)CC(C)S2 (configuration not stated) | -13 | -10 | -1 | 1 | 1 | 2
c1ccc(-c2c(-c3ccccc3)n(Cc3ccco3)c3ncnc(NCCCn4ccnc4)c23)cc1 | -5 | 96* | 1 | 0 | 94* | -19
CC(C)CN(C(=O)CSc1nncs1)c1c(N)n(CC(C)C)c(=O)[nH]c1=O | -2 | -1 | -1 | -3 | 0 | -9
CS(=O)(=O)Nc1nnc(SCC(=O)N(c2ccccc2)c2ccccc2)s1 | . | . | -3 | . | . | -13
Cc1cc(Nc2nc3ccccc3nc2Cl)n(-c2ccc([N+](=O)[O-])cc2)n1 | -24 | 1 | -1 | 0 | 32* | -11
Cn1nc(C(F)(F)F)c(C#N)c1N1CCN(c2ccc(F)cc2)CC1 | 29 | 3 | -2 | -4 | 73* | -4
COc1cc2c(cc1OC)-c1cc(OCc3ccccc3Cl)nc(=O)n1CC2 | -51 | -3 | 1 | 29* | 30 | -1
CCCCn1c(CN2CCN(C(=O)c3ccco3)CC2)nc2c1c(=O)n(C)c(=O)n2C | . | 4 | 0 | . | -10 | 6
Cc1ccc(OCC(=O)N2CCN(c3nnc(-c4ccc(C)cc4)c4ccccc34)CC2)cc1 | -2 | -2 | -1 | -4 | 71* | -20
CCOC(=O)c1cc(-c2ccc(N)cc2)sc1N | -17 | 6 | -2 | -3 | 6 | -5
CN1CCN(c2nc(-c3ccccc3)c3cc(Cl)ccc3n2)CC1 | 5 | 7 | 18* | 25* | 9 | 14
Cn1c2ccc(Cl)cc2c2nc3ccccc3nc21 | -53 | 38* | -1 | 24* | 6 | 1
CCCCNC(=O)Nc1nnc(-c2ccc(Cl)cc2)o1 | -1 | -3 | -3 | -4 | 19 | 5
N#Cc1ccccc1Cn1cc(/C=C/[N+](=O)[O-])c2ccccc21 | . | . | -1 | . | . | 8
CCOc1cccc(-c2nnc3sc(-c4cc(OC)c(OC)c(OC)c4)nn23)c1 | . | . | 1 | . | . | 10
CC(=O)n1c2c(c3ccccc31)OC(N)=C(C#N)C2c1ccc(C(C)C)cc1 (configuration not stated) | 17 | 18 | -1 | 0 | 34* | 8
CCc1cc(C(c2ccc(F)cc2)N2CCOCC2)c(NC(=O)c2ccccc2)s1 (configuration not stated) | -20 | 32* | -1 | -4 | 11 | 2
CO/N=C(/CS(=O)(=O)Cc1ccccc1Cl)c1ccc(Cl)cc1Cl | 5 | -1 | -3 | -10 | 33* | -1
CC1CN(CC(O)COc2ccc(C(C)C)cc2)CC(C)O1 (configuration not stated) | -13 | 59* | 0 | 0 | 22 | 2
Cc1cc(CSc2ccccc2)ccc1NC(=O)c1ccc(Cl)c([N+](=O)[O-])c1 | 12 | 0 | -2 | -6 | 10 | -18
CCOC(=O)c1sc(-c2ccc(Br)cc2)cc1N | -7 | -4 | 0 | -2 | 45* | 1
C/C(CCc1oc2c(Br)cc(Br)cc2c1-c1ccc(C)o1)=N\O | -1 | . | -2 | -1 | . | -4
N#C/C(=C\c1cccs1)Sc1nc2ccccc2s1 | 7 | -6 | -3 | 0 | 35* | 6
